# Compound activity from PubChem.
# Sampled rows, rich in hits. Any-hit rate of the full collection: about 16%.
# miR-21 act = qHTS Assay for Modulators of miRNAs and/orActivators of miR-21; 340,000 tested, under 10 active; HeLa miR-21 FLuc reporter, luciferase, 48 h; Potency, µM (doses to about 38.3 µM), for inactives: top-dose activity change, positive = activation, most hits filed as activators;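 note: % of control where 0% means no effect; miR-21 action dims this reporter so a rising signal means less miR-21 action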
#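 Luminescence from a firefly luciferase reporter carrying a miR-21 binding site downstream, stably expressed under a CMV promoter in HeLa cells that make miR-21 endogenously, reports miRNA modulation after 48 h compound exposure up to approximately 40uM final.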
# DT40 TDP1 no CPT = qHTS for Inhibitors of human tyrosyl-DNA phosphodiesterase 1 (TDP1): qHTS in cells in absence of CPT; hit rate 15% among 420,000; DT40 Tdp1-/- hTDP1 cells, no CPT, ATP luminescence, 48 h; Potency, µM (series often up to 46.2 µM), without a hit: top-dose activity change, negative = growth inhibition, actives largely listed as inhibitors; note: potency is the fitted concentration of half-maximal effect; % is set by controls: 0 for no effect and ±100 for the full control effect; nearly all actives have a fitted effect of over 55% in size
#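 Stably hTDP1-transfected Tdp1-null chicken DT40 cells were treated with library compounds minus camptothecin and grown for at least 48 hr at 37 °C, after which cellular ATP was quantified by luminescence.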
# TDP1 block = qHTS Assay for Inhibitors of Tyrosyl-DNA Phosphodiesterase (TDP1); Tyrosyl-DNA phosphodiesterase 1 (Homo sapiens), Q9NUW8; recombinant TDP1, AlphaScreen DNA substrate cleavage; Potency, µM (top dose mostly 130 µM), without a hit: at the highest dose activity change, negative = inhibition, usual class: inhibitors; hit rate 0.28% among 350,000; note: potency is the fitted concentration of half-maximal effect; % is set by controls: 0 for no effect and ±100 for the full control effect; nearly all actives have a fitted effect of over 40% in size
# Target sequence (Q9NUW8 whole entry, looked up): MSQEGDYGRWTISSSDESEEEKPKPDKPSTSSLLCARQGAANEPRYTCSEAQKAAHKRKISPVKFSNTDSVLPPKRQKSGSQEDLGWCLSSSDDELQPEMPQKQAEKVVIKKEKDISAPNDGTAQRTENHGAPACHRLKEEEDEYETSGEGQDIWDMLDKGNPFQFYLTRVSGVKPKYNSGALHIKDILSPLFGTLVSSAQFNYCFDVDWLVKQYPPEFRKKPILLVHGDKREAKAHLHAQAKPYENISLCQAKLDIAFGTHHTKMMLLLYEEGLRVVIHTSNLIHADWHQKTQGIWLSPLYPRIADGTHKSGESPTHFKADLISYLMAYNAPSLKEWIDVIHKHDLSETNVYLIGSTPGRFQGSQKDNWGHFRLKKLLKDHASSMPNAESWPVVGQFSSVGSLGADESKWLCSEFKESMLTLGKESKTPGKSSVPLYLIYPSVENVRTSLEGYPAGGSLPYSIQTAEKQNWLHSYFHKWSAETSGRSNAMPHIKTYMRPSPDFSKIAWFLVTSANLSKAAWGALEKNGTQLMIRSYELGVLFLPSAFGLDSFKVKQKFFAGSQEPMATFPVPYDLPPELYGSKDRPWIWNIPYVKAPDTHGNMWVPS
#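 Recombinant human Tdp1 (E. coli-expressed, 1 nM final) preincubated with compounds 15 min at room temperature, then 5'-biotin/3'-phosphotyrosine-FITC DNA substrate (15 nM final) added for 5 min. AlphaScreen beads (10 ug/ml final) added 10 min; cleavage lowers signal.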
# uPA generation = qHTS for Inhibitors of Cell Surface uPA Generation; cell surface uPA generation assay, qHTS; hit rate 0.31% among 330,000; Potency, µM (highest dose often 38.3 µM), inactives show at the highest dose activity change, negative = inhibition, usual class: inhibitors; active = well fitted inhibition curve with a large enough effect; inconclusive = small, poorly fitted or top-dose-only effect; inactive = no such curve, though single readings can be large or run the other way; tested in mouse RAW 264.7 cells; note: potency is the fitted concentration of half-maximal effect; % is set by controls: 0 for no effect and ±100 for the full control effect; nearly all actives have a fitted effect of over 55% in size
# DT40 TDP1 CPT = qHTS for Inhibitors of human tyrosyl-DNA phosphodiesterase 1 (TDP1): qHTS in cells in presence of CPT; hit rate 12% among 420,000; Potency, µM (top dose mostly 46.2 µM), without a hit: at the highest dose activity change, negative = growth inhibition, usual class: inhibitors; chicken DT40 Tdp1-/-;hTDP1 cells + 20 nM CPT, ATP luminescence, 48 h; note: potency is the fitted concentration of half-maximal effect; % is set by controls: 0 for no effect and ±100 for the full control effect; nearly all actives have a fitted effect of over 55% in size
#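 Chicken DT40 Tdp1-/- cells complemented with human TDP1, 400 cells/well, exposed to compounds plus 20 nM camptothecin for at least 48 h at 37 C; viability read as ATP content by CellTiter-Glo luminescence.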
# An asterisk follows results filed as active; u = inconclusive; x = no result given; ! = a repeat was not active; [ ] = dose if it differs, or a comment. Unless noted, calls come from the whole dose curve; as a rule, active = well fitted curve in the direction sought with a large enough effect; inconclusive = small, poorly fitted or top-dose-only effect, or another doubt; inactive = no such curve, though single readings can be large; an effect the other way counts as inactive or inconclusive.
SMILES,miR-21 act,DT40 TDP1 no CPT,TDP1 block,uPA generation,DT40 TDP1 CPT
COc1ccc2cc(CN(Cc3cccs3)Cc3nnnn3Cc3ccccc3)c(=O)[nH]c2c1,1%,u,-3%,-2%,u
C/C(=N\Nc1ccccn1)c1ccc2c(c1)OCO2,-41%,u,3%,2%,18µM*
Cc1ccc(C)c(Cn2c(=O)n(-c3ccc(Cl)cc3)c(=O)c3c4c(sc32)CCC4)c1,-1%,-7%,3%,x,-23%
CN1CCc2c(sc(/N=C/c3c[nH]c4ccccc34)c2C(N)=O)C1,-1%,16µM*,u,8%,-103%
COc1cc(-c2nnc(SCC(=O)Oc3ccccc3)o2)cc(OC)c1OC,-1%,5%,9%,x,-2%
O=S(=O)(CCSc1nc2ccccc2s1)c1nc2ccccc2s1,u,3.7µM*,1%,-10%,6.5µM*
O=C(NC(c1ccccc1)c1ccccc1)c1ccccc1,x,-18%,x,-3%,3%
C=CCn1c(C)cc(C(=O)CSc2nnc3c(Cl)cc(Cl)cn23)c1C,-21%,u,-2%,6%,u
COc1ccc(C(C)=O)cc1CN1C(=O)C(Cc2ccccc2)ON=C1c1ncccc1C (stereo not given),x,u,x,x,21µM*
CC(C)Cc1nnc(NC(=O)CSc2nc(=O)cc(N)n2-c2ccccc2)s1,-3%,-3%,7%,1%,5%
O=C(Nc1cc(C(F)(F)F)ccc1-n1cncn1)c1ccc([N+](=O)[O-])o1,x,21µM*,x,-9%,10µM*
Cc1c(N2CCCCC2)[nH]c2ccccc12,x,10µM*,x,x,u
Cc1csc2ncnc(N3CCN(C(=S)Nc4ccc(F)cc4F)CC3)c12,13%,15µM*,4%,4%,u
Cc1onc(-c2ccccc2)c1C(=O)Nc1cccc(S(=O)(=O)NC2=NCCC2)c1,x,21%,-1%[56.1 µM],-27%,u
COc1ccc(NC(=O)c2oc3ccccc3c2NC(=O)Cc2coc3cc(C)ccc23)cc1,-17%,12µM*,-5%,x,u
CCCn1cc(CN2CCC(Cc3ccccc3)(C(=O)OCC)CC2)c(C)n1,0%,u,x,0%,u
Cc1cccc(CNc2ncncc2-c2ccccc2C(F)(F)F)c1,x,-23%,x,x,-17%
CCOC(=O)c1c(C)oc2c1cc(O)c1ccccc12,-60%,-17%,4%,-6%,-18%
N#CC(C(=S)Nc1ccccc1)c1nc2ccccc2[nH]1 (stereo not given),10%,5.2µM*,x,-28%,5.2µM*
CCOc1ccccc1C(=O)NC(C(=O)OCC(=O)NNC(=O)c1cccs1)C(C)C (stereo not given),x,-27%,x,x,-8%
Cc1ccc(-c2nc3ncccc3o2)cc1NC(=O)COc1ccc(C(C)C)cc1,u,16µM*,x,x,u
O=C(/C=C/c1ccccc1)Nc1ccc(CN2CCOCC2)cc1,-48%,u,5%,-14%,u
Cc1onc(-c2c(F)cccc2Cl)c1C(=O)Nc1ccccc1N1CCOCC1,-16%,23µM*,-1%,6%,u
COc1ccc(C(CC(=O)NCc2ccccc2Cl)N2Cc3ccccc3C2=O)cc1OC (stereo not given),-2%,u,6%,x,-27%
CSCCNCc1c(C(=O)N2CCOCC2)nc2c(C)cccn12,0%,u,-1%,1%,-3%
SMILES,miR-21 act,DT40 TDP1 no CPT,TDP1 block,uPA generation,DT40 TDP1 CPT
CC(C)CN(C)c1ccc(/C=C2\C=Cc3ccccc32)cc1,x,2.5µM*,x,x,2.8µM*
Cc1c(Cl)cccc1NC(=O)N1CCN(C(=O)c2ccco2)CC1,0%,-29%,0%,-1%,u
COc1ccc2c(c1)[nH]c1c(N3CCSCC3)ncnc12,u,8.2µM*,7%,-9%,7.3µM*
C/C(=N\NC(=O)c1cc(-c2ccc(C)s2)[nH]n1)c1ccco1,-19%,18µM*,-5%,-12%,u
CC(=O)Cn1nnc2sc3c(c2c1=O)CCC(C(C)(C)C)C3 (stereo not given),-43%,u,-6%,-8%,u
Cc1sc2ccccc2[n+]1CCC(C)S(=O)(=O)[O-] (stereo not given),0%,-1%,-7%,7%,-9%
COc1ccc(NC(=O)NC(C)(C(F)(F)F)C(F)(F)F)cc1,-8%,16µM*,1%,1%,u
CN(C)S(=O)(=O)c1cccc(NC(=O)COc2ccc(C(=O)c3ccccc3)cc2)c1,17%,16µM*,x,1%,18µM*
COc1cc(-c2csc(CCn3nc(C)cc3C)n2)cc(OC)c1OC,10%,18µM*,3%,11%,21µM*
CC(=O)N(Cc1ccc(F)cc1)C1=C(NCCc2ccccc2)C(=O)c2ccccc2C1=O,u,1.8µM*,14%,-16%,1.8µM*
CC1=CS(=O)(=O)CC1Sc1nc2ccccc2[nH]1 (stereo not given),3%,5%,5%,-6%,12%
Cc1ccc2cc(CCNC(=O)c3ccc(S(=O)(=O)N4CCCCC4)cc3)c(=O)[nH]c2c1,-4%,23µM*,4%,-6%,u
COc1cc2sc3ccc(-c4ccc5[nH]ccc5c4)cc3c(=O)c2cc1OC,x,5.8µM*,x,10%,5.8µM*
CCCCN(Cc1ccco1)C(=O)C1CCCN(c2ncnc3c2nc2n3CCCCC2)C1 (stereo not given),u,15µM*,9%,6%,16µM*
CN(C)S(=O)(=O)c1ccc(NC(=O)c2ccc([N+](=O)[O-])cc2)cc1,4%,u,x,-2%,0%
c1ccc(CNc2nc(NCc3cccs3)nc3ccsc23)cc1,x,12µM*,x,x,18µM*
COc1cccc(C(=O)NCC(=O)N/N=C/c2ccc3c(c2)OCO3)c1,-9%,5%,x,3%,1%
CCN1CCN(c2ncnc3scc(-c4ccc(OC)cc4)c23)CC1,0%,-18%,x,-1%,-28%
Cc1[nH]n(-c2ccc(Br)cc2)c(=O)c1/C=N/NC(=O)c1ccccc1,-19%,2.9µM*,9%,6.3µM*,4.6µM*
CCOC(=O)c1c(S(=O)(=O)N2CCCC(C(=O)Nc3ccccn3)C2)c(C)n(C)c1C (stereo not given),10%,4%,0%,x,-13%
